Values joined by “and” are separate entries in the source; they are usually repeats but may differ in a detail not shown here. Identical values can stand only once. Inconclusive results are not listed. Some compounds were tested as several samples or in several runs, with calls that do not always agree. Active and inactive are the calls of the source. How the source made its calls, unless noted: active means hit-call score of the fitted dose curve at least 0.9, where 1 is the maximum; inactive means score below 0.9.

Assay [1] addresses Glucocorticoid receptor (Homo sapiens) (UniProt P04150). Description: ATG_GR_TRANS: Attagene TRANS-FACTORIAL HepG2 Assay for human Glucocorticoid Receptor (GR) (AID 2282978; active means hit-call score of the fitted dose curve at least 0.9, where 1 is the maximum;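 further: activators score as hits since higher reporter transcript over DMSO is fitted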). Conditions: HepG2 Attagene TRANS GR reporter, mRNA transcription. The method in brief:
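After 24 h incubation with test chemical, transfected HepG2 cells were lysed for RNA; reporter cDNA was amplified, FAM-labelled, HpaI-digested and sized on a capillary analyser. Signal gain relative to DMSO was scored.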

Assay [2] deals with Oxysterols receptor LXR-alpha (Homo sapiens) (UniProt Q13133). Description: ATG_LXRa_TRANS: Attagene TRANS-FACTORIAL HepG2 Assay for human Liver X Receptor alpha (LXRa) (AID 2282980; active means hit-call score of the fitted dose curve at least 0.9, where 1 is the maximum). To be noted: HepG2 Attagene TRANS reporter, LXRa transactivation. In short, it runs like this: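 Chemical-induced reporter mRNA measured by RT-PCR with fluorescent labelling and capillary electrophoresis after 24 h dosing of transiently transfected HepG2 cells expressing exogenous NR-Gal4 chimeras; increases scored against DMSO baseline.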
Sequence of Oxysterols receptor LXR-alpha (Homo sapiens) (Q13133 whole entry, looked up, the tested form may be a part): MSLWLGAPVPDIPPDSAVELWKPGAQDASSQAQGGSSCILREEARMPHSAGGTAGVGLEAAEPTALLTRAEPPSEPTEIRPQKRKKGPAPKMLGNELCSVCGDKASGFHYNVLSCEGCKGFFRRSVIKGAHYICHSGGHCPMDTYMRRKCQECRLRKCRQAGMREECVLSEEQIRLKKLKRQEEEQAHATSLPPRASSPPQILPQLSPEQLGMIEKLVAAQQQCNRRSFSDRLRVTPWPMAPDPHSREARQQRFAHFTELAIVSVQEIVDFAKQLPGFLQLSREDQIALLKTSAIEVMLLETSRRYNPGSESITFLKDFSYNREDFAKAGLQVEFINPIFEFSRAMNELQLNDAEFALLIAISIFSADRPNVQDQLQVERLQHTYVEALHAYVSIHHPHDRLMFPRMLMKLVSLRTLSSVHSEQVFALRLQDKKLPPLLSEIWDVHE

Assay [3] has as its target Oxysterols receptor LXR-beta (Homo sapiens) (UniProt P55055). Put plainly: ATG_LXRb_TRANS: Attagene TRANS-FACTORIAL HepG2 Assay for human Liver X Receptor beta (LXRb) (AID 2282981; active means hit-call score of the fitted dose curve at least 0.9, where 1 is the maximum). To be noted: HepG2 Attagene TRANS GAL4-LXRb reporter, mRNA. The method in brief: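 Readout: fluorescent reporter mRNA fragments resolved by capillary electrophoresis after RT-PCR. System: transiently transfected human HepG2, exogenous LXRb-Gal4 chimera driving GAL4-UAS reporter, 24 h dosing. Activity fitted upward against DMSO baseline.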

The target of assay [4] is Hepatocyte nuclear factor 4-alpha (Homo sapiens) (UniProt P41235). Description: ATG_HNF4a_TRANS: Attagene TRANS-FACTORIAL HepG2 Assay for human Hepatocyte Nuclear Factor 4 alpha (HNF4a) (AID 2282982; active means hit-call score of the fitted dose curve at least 0.9, where 1 is the maximum). Conditions: HepG2 HNF4a transactivation reporter, mRNA readout. In short, it runs like this:
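Transient MRTU transfection of HepG2, 24 h dosing. Readout: reporter mRNA via RT-PCR + capillary electrophoresis, fluorescence; activity fit upward relative to DMSO control.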

Assay [5] can be described thus: ATG_M_06_TRANS: Attagene TRANS-FACTORIAL HepG2 Assay for M06 Transcription Factor (Internal Marker) (AID 2282983; active means hit-call score of the fitted dose curve at least 0.9, where 1 is the maximum). To be noted: HepG2 Attagene TRANS M06 internal marker reporter. The method in brief:
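Background-control reporter readout: after 24 h chemical exposure of transiently transfected HepG2 (GAL4-UAS reporter units), mRNA quantified by RT-PCR with fluorescent labeling and capillary electrophoresis. Gain-of-signal fitting against DMSO baseline.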

The nature of assay [6]: ATG_M_32_TRANS: Attagene TRANS-FACTORIAL HepG2 Assay for M32 Transcription Factor (Internal Marker) (AID 2282984; active means hit-call score of the fitted dose curve at least 0.9, where 1 is the maximum;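 further: transcript level of a background control reporter unit measured by RT-PCR and capillary electrophoresis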). Conditions: HepG2 Attagene TRANS M32 internal marker reporter. In short, it runs like this: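 Read-out: fluorescent reporter cDNA fragments resolved by capillary electrophoresis after RT-PCR of total RNA. Transfected HepG2 cells were exposed to chemical for 24 h. Activity scored in the positive direction relative to DMSO.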

For assay [7], the target named is Nuclear receptor subfamily 4 group A member 2 (Homo sapiens) (UniProt P43354). Put plainly: ATG_NURR1_TRANS: Attagene TRANS-FACTORIAL HepG2 Assay for human Nuclear Receptor Related Protein 1 (NURR1) (AID 2282985; active means hit-call score of the fitted dose curve at least 0.9, where 1 is the maximum). Conditions: HepG2 Attagene TRANS reporter, mRNA readout. The method in brief: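 Read-out: reporter mRNA induction by RT-PCR plus capillary electrophoresis with fluorescence detection, after 24 h dosing of transfected HepG2 cells. Exogenous NR-Gal4 chimera activity drives GAL4-UAS reporter; activity fitted upward versus DMSO.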
Sequence of Nuclear receptor subfamily 4 group A member 2 (Homo sapiens) (P43354 whole entry, looked up, the tested form may be a part): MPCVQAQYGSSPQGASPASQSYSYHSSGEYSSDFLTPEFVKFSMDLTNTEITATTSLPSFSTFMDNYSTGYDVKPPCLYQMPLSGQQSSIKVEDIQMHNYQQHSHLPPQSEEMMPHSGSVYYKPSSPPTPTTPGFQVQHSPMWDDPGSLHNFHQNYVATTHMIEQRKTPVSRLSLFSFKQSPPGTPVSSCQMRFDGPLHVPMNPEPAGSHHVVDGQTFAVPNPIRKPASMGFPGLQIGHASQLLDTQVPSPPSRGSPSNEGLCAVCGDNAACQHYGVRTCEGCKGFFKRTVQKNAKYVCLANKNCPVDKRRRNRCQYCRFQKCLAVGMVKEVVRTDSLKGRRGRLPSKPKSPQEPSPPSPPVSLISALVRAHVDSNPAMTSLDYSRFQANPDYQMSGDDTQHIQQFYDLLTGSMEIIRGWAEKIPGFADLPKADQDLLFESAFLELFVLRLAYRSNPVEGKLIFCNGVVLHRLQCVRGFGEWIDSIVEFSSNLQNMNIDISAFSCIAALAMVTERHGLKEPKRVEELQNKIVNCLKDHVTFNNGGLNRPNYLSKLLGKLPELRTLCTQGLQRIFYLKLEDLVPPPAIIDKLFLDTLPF

Assay [8] deals with Transcriptional activator Myb (Homo sapiens) (UniProt P10242). Put plainly: ATG_Myb_CIS: Attagene CIS-FACTORIAL HepG2 Assay for human Myeloblastosis (Myb) Proto-Oncogene Transcription Factor (AID 2282986). Conditions: HepG2 Attagene CIS-FACTORIAL Myb reporter transcription; actives raise or lower the signal. In short, it runs like this: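 After 24 h of compound dosing, total RNA from transfected HepG2 cells is reverse-transcribed and the reporter sequences amplified, labeled and separated by capillary electrophoresis. Values come from bidirectional fitting against DMSO.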
Sequence of Transcriptional activator Myb (Homo sapiens) (P10242 whole entry, looked up): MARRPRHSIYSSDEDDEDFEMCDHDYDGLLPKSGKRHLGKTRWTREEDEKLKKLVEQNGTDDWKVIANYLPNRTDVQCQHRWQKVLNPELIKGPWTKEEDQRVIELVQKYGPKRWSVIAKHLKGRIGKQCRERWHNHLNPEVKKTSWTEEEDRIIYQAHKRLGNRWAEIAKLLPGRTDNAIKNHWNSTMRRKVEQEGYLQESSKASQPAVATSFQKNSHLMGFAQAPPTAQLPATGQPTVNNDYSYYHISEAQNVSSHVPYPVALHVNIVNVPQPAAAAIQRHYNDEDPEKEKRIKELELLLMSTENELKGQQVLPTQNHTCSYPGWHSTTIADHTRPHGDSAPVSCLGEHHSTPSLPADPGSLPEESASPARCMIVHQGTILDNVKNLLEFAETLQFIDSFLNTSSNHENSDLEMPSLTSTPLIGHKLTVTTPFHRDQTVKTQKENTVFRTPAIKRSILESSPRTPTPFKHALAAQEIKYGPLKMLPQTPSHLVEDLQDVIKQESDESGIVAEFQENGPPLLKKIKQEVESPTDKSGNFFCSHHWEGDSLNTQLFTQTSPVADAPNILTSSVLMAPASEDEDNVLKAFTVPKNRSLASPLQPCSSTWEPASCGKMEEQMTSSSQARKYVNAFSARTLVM

The target in assay [9] is Nuclear respiratory factor 1 (Homo sapiens) (UniProt Q16656). Put plainly: ATG_NRF1_CIS: Attagene CIS-FACTORIAL HepG2 Assay for human Nuclear Respiratory Factor 1 (NRF1) Orphan Gene (AID 2282987). To be noted: HepG2 NRF1 cis-element reporter, Attagene multiplex; actives raise or lower the signal. The method in brief:
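Measured: fluorescent reporter-specific RT-PCR products from transfected HepG2 cells, separated by capillary electrophoresis. Exposure lasted 24 h. Analysis used bidirectional curve fitting with DMSO as negative control.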

A short description of assay [10]: ATG_NFI_CIS: Attagene CIS-FACTORIAL HepG2 Assay for human Nuclear Factor I (NFI) (AID 2282989). Conditions: HepG2 cis-regulatory reporter, NFI response element transcription; actives raise or lower the signal. The method in brief: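 Reporter transcription driven by endogenous transcription factors in HepG2 cells; 24 h treatment. Quantitation by labelled RT-PCR fragments on capillary electrophoresis, gain- or loss-of-signal relative to DMSO.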

Assay [11] addresses Myc proto-oncogene protein (Homo sapiens) (UniProt P01106). Description: ATG_Myc_CIS: Attagene CIS-FACTORIAL HepG2 Assay for human Myelocytomatosis (Myc) Proto-Oncogene Transcription Factor (AID 2282990). To be noted: HepG2, Attagene cis-reporter transcription factor activity; actives raise or lower the signal. In short, it runs like this:
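Read-out: fluorescent reporter mRNA fragments resolved by capillary electrophoresis after RT-PCR. Human HepG2 liver cells carried transfected cis-element reporter units and were dosed for 24 h. Gain or loss of signal fitted relative to DMSO baseline.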

Assay [12] in a line: ATG_NF_kB_CIS: Attagene CIS-FACTORIAL HepG2 Assay for human Nuclear Factor Kappa B (NF-kB) (AID 2282991). Conditions: HepG2 Attagene cis-factorial NF-kB reporter mRNA; actives raise or lower the signal. The method in brief:
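Fluorescence of labelled RT-PCR products separated by capillary electrophoresis gives reporter mRNA levels from transfected HepG2 cells exposed 24 h; values are fitted in both directions relative to DMSO.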

A short description of assay [13]: ATG_NRF2_ARE_CIS: Attagene CIS-FACTORIAL HepG2 Assay for human Nuclear Factor Erythroid 2 Related Factor 2 (NFR2) response to Antioxidant Response Elements (ARE) (AID 2282992). To be noted: HepG2 Attagene ARE/NRF2 reporter, transcription factor activity; actives raise or lower the signal. In short, it runs like this:
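Endogenous transcription factor activity in human liver HepG2 cells is tracked via a cis-element-driven reporter within a multiplexed set. mRNA induction is read by RT-PCR and capillary electrophoresis after 24 h, with DMSO as baseline.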

Assay [14] is described as follows: ATG_Oct_MLP_CIS: Attagene CIS-FACTORIAL HepG2 Assay for human Octamer-Binding Transcription Factor (Oct) (AID 2282993). Conditions: HepG2 Attagene cis-factorial Oct reporter, mRNA; actives raise or lower the signal. The method in brief:
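Transfected HepG2 cells, 24 h treatment. Reporter mRNA quantified by RT-PCR–capillary electrophoresis; bidirectional fitting against DMSO.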

Assay [15] addresses Cellular tumor antigen p53 (Homo sapiens) (UniProt P04637). Description: ATG_p53_CIS: Attagene CIS-FACTORIAL HepG2 Assay for human p53 Transcription Factor (AID 2282994). Conditions: HepG2 p53 cis-element reporter, Attagene mRNA; actives raise or lower the signal. The method in brief:
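Steps: transfect HepG2 with multiplexed cis reporter constructs; dose chemicals 24 h; extract RNA, reverse-transcribe, PCR-amplify reporter sequences; FAM-label, HpaI-digest, resolve fragments by CE. Activity fitted both directions relative to DMSO.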

Assay [16] can be described thus: BSK_3C_TissueFactor: BioMAP Diversity Plus: 3C Assay for Tissue Factor Biomarker Activity (AID 2282997). Conditions: BioMAP 3C HUVEC, tissue factor biomarker readout; actives raise or lower the signal. The method in brief: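 Tissue factor on primary human umbilical vein endothelium was read by ELISA 24 h after dosing, gain or loss relative to DMSO. Cytotoxicity ran alongside via SRB (0.1%, TCA-fixed, 560 nm).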

A short description of assay [17]: BSK_3C_uPAR: BioMAP Diversity Plus: 3C Assay for Urokinase-type plasminogen activator receptor (uPAR) Biomarker Activity (AID 2282998). To be noted: BioMAP 3C HUVEC, uPAR biomarker ELISA; actives raise or lower the signal. The method in brief: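 Readout: ELISA for surface uPAR. System: human umbilical vein endothelial primary cells, 24 h after chemical exposure. Analysis: bidirectional fit, DMSO baseline.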

Assay [18] has as its target Estrogen-related receptor gamma (Homo sapiens) (UniProt P62508). Put plainly: ATG_ERRg_TRANS: Attagene TRANS-FACTORIAL HepG2 Assay for human Estrogen-Related Receptor gamma (ERRg) (AID 2282977; active means hit-call score of the fitted dose curve at least 0.9, where 1 is the maximum;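 further: hits increase reporter signal over DMSO so potencies reflect activators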). Conditions: HepG2 Attagene TRANS reporter, ERRg transactivation. The method in brief:
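Readout: fluorescent reporter-mRNA fragments resolved by capillary electrophoresis after RT-PCR and HpaI cut. Cells: transiently transfected HepG2 carrying GAL4-UAS reporters driven by exogenous NR-Gal4 chimeras, dosed 24 h. Activity fitted upward relative to DMSO baseline.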

Assay [19] addresses Bile acid receptor (Homo sapiens) (UniProt Q96RI1). Description: ATG_FXR_TRANS: Attagene TRANS-FACTORIAL HepG2 Assay for Farnesoid X Receptor (FXR) (AID 2282979; active means hit-call score of the fitted dose curve at least 0.9, where 1 is the maximum;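 further: hits raise reporter mRNA above DMSO so AC50 marks FXR activation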). To be noted: HepG2 Attagene TRANS FXR-GAL4 reporter transcription. In short, it runs like this:
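Reporter transcripts from transfected HepG2 cells were measured 24 h after dosing, using RT-PCR with capillary electrophoresis of 6-FAM-labelled fragments. The read-out reflects activity of exogenous FXR-Gal4 chimera on GAL4-UAS units, with induction relative to DMSO.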

Sequence of Cellular tumor antigen p53 (Homo sapiens) (P04637 whole entry, looked up, the tested form may be a part): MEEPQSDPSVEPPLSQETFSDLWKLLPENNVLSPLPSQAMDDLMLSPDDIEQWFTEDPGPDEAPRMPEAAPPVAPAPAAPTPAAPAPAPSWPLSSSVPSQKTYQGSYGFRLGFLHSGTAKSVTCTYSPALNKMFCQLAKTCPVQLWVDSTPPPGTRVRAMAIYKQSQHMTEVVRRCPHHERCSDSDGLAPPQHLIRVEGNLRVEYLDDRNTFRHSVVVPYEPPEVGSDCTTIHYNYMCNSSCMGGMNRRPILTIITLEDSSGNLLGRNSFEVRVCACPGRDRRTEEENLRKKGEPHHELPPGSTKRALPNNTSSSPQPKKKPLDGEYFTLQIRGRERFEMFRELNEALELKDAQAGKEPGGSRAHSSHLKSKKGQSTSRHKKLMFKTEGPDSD
Sequence of Myc proto-oncogene protein (Homo sapiens) (P01106 whole entry, looked up, the tested form may be a part): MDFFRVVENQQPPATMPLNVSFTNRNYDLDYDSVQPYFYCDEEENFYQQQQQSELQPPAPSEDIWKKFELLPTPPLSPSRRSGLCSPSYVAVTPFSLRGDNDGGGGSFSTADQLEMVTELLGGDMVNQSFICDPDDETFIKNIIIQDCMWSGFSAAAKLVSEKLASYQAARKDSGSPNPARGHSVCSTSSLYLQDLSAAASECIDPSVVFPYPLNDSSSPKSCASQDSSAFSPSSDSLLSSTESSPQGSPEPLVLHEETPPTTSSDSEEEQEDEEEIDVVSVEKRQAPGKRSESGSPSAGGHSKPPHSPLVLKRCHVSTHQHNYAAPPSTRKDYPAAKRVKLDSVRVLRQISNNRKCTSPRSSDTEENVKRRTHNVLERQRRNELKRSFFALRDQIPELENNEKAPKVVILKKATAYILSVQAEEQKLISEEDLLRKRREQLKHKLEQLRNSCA
Sequence of Oxysterols receptor LXR-beta (Homo sapiens) (P55055 whole entry, looked up, the tested form may be a part): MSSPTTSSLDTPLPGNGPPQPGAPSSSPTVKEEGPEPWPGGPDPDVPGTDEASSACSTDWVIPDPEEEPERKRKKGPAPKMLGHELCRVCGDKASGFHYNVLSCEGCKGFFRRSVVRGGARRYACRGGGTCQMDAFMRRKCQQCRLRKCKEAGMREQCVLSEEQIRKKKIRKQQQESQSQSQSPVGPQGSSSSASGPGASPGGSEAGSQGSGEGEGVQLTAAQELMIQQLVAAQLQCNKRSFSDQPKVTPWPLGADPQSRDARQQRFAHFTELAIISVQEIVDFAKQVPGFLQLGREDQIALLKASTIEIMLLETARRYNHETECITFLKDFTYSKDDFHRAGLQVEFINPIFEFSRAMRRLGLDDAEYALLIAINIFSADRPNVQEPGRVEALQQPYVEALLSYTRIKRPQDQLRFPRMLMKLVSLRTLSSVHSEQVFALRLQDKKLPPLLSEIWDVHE
Sequence of Nuclear respiratory factor 1 (Homo sapiens) (Q16656 whole entry, looked up): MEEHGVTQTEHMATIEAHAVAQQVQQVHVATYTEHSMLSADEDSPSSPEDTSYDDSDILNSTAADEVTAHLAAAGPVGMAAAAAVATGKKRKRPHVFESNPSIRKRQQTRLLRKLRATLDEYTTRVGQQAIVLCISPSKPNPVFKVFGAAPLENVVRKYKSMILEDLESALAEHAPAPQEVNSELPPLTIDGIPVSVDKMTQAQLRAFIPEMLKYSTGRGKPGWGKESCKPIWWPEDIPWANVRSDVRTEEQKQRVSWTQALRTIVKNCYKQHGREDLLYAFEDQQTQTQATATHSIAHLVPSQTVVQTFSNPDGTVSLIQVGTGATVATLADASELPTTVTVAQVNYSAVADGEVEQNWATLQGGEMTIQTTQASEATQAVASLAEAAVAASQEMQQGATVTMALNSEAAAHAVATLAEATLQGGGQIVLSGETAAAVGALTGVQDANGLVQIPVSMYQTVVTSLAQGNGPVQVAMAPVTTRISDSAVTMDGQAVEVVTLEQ
Sequence of Hepatocyte nuclear factor 4-alpha (Homo sapiens) (P41235 whole entry, looked up): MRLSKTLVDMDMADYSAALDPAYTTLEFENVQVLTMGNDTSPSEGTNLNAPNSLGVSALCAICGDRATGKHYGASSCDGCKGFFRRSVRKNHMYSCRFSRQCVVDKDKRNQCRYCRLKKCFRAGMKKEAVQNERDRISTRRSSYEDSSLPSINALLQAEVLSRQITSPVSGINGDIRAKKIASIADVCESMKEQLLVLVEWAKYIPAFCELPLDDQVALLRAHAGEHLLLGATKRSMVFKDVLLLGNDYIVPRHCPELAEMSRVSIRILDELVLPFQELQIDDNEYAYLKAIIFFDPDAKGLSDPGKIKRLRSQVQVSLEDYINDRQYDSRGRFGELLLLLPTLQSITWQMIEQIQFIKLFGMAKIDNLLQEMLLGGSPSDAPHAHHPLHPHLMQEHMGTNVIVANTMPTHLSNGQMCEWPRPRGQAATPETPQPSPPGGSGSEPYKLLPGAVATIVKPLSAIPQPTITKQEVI
Sequence of Estrogen-related receptor gamma (Homo sapiens) (P62508 whole entry, looked up, the tested form may be a part): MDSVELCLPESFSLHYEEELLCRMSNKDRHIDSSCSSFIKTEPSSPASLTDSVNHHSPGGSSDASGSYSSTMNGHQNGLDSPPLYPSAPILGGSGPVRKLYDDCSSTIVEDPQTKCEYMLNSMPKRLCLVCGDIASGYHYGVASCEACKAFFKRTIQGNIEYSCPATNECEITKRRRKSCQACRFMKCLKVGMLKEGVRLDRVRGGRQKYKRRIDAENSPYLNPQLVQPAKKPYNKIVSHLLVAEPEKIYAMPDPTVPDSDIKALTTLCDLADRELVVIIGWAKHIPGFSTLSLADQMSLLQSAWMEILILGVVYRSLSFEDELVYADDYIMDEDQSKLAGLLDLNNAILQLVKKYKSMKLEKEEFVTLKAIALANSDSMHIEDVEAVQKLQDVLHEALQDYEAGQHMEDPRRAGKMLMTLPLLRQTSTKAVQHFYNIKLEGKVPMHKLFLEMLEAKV
Sequence of Bile acid receptor (Homo sapiens) (Q96RI1 whole entry, looked up, the tested form may be a part): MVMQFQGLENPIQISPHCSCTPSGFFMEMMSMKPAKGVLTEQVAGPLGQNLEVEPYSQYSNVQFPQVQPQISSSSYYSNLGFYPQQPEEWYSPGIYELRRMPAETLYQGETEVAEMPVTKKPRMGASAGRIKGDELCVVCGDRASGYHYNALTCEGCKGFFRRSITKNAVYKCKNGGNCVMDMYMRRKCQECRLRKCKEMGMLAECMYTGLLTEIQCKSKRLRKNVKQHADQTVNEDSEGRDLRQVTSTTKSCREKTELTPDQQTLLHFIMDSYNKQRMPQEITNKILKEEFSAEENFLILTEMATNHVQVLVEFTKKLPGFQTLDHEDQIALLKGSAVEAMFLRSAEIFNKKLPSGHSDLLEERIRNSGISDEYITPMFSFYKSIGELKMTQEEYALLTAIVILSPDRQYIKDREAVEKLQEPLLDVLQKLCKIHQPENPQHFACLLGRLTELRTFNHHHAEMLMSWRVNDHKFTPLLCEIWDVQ

In general, AC50 refers to the midpoint of the concentration-response curve, whichever way the signal moves. For `CNC(=S)S`, the call in assay [1], in assay [2], in [3], in assay [4], in assay [5] and in assay [6] was inactive. The result in assay [7], in assay [8], in assay [9], in assay [10], in assay [11] and in [12] was inactive. Further, the molecule was classed as inactive in [14], in assay [15], in assay [16] and in assay [17]. Further, the half-maximal activity concentration (AC50) in [13] was 26.7 µM (active) and 17.6 µM (active); in assay [14], 50 µM (active).
`CN(C)C(=S)SSC(=S)N(C)C`: the molecule was classed as inactive in assay [2], in assay [3], in assay [7], in [8], in assay [9] and in assay [10]. Moreover, the molecule was classed as inactive in [11], in [12], in assay [13], in assay [14] and in [15]. The values for the AC50 in [16] and in [17] were 31.4 µM (active) and 29.4 µM (active), respectively.
Turning to `CCOc1cc(Oc2ccc(C(F)(F)F)cc2Cl)ccc1[N+](=O)[O-]`, the result in [5], in assay [8], in assay [9], in [10], in assay [12] and in assay [15] was inactive. Besides, the result in [16] and in [17] was inactive. In addition, the AC50 in [11] is 30.3 µM (active); in assay [13], 13.7 µM (active); in [14], 13.7 µM (active).
Consider `CC(C)C1(C)N=C(c2nc3ccccc3cc2C(=O)O)NC1=O` (stereo not given), for which the result in [18], in [19], in assay [2], in assay [3], in assay [4] and in assay [5] was inactive. The molecule was called inactive in assay [6], in assay [7], in assay [8], in [9], in [10] and in [11]. The outcome in assay [12], in assay [13], in assay [14], in [15], in [16] and in assay [17] was inactive.

Source of the values: PubChem BioAssay (EPA / NIEHS).
